Assay results: PubChem BioAssay (NCATS)
Values joined by “and” are separate entries in the source; they are usually repeats but may differ in a detail not shown here. Equal values may be shown once. Inconclusive results are not listed. Where a call stands in place of a potency, no number is given. A number with no mark means an inactive call. Active and inactive are the calls of the source. Calls follow the shape of the dose curve; as a rule, active = well fitted curve in the direction sought with a large enough effect; inconclusive = small, poorly fitted or top-dose-only effect, or another doubt; inactive = no such curve, though single readings can be large; an effect the other way counts as inactive or inconclusive.

Assays:
[1] = target: Cytochrome P450 3A7 (Homo sapiens) (UniProt P24462); assay: Cytochrome P450 family 3 subfamily A member 7 (CYP3A7) small molecule antagonists: luciferase biochemical qHTS assay (AID 1963596); also: nearly all actives have a fitted effect of over 40% in size
Outline: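 Enzyme-substrate mix + cpd (DMSO), 10 min RT; + NADPH regen system, 1 h RT; + luciferin detection reagent, 20 min RT; luminescence read. Proluciferin substrate, P450-Glo format, 1536-well qHTS.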

[2] = Viability qHTS for spleen associated tyrosine kinase inhibitor (SYKi) drug resistant MV4-11 cells (AID 1963824); also: nearly all actives have a fitted effect of over 35% in size; also: potency is read from the fitted curve at half-maximal effect
Outline: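 CellTiter-Glo luminescence, read 10 min after reagent addition, reports viability after a 72 hr compound exposure. Cells are an MV4-11 line made resistant to SYK inhibition, seeded at 500 per well onto compound-containing plates.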

[3] = Cellular viability qHTS for adrenocortical cancer (ACC) cell line SW-13 (AID 1963989); settings: SW-13 ACC cells viability, CellTiter-Glo, 48 h; activity (max response): hits give low values; also: nearly all actives have a fitted effect of over 65% in size; also: potency is read from the fitted curve at half-maximal effect;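 as to activity (max response): cells grown in serum-free medium with ITS supplement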
Outline: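 Compound titrations (up to 46 uM final, in DMSO) were applied to SW-13 cells for 48 h at 37C/5% CO2. Reading used CellTiter-Glo after 20 min at room temperature; fitted curves yielded IC50 and efficacy.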

[4] = Cellular viability qHTS for adrenocortical cancer (ACC) cell line NCI-H295R (AID 1963990); also: nearly all actives have a fitted effect of over 60% in size; also: potency is read from the fitted curve at half-maximal effect
Outline: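 Readout: CellTiter-Glo luminescence, 20 min RT. Exposure: 48 h, 37C/5% CO2. Cells: NCI-H295R, ITS-DMEM serum-free. Range: up to 46 uM. Analysis: 4PL fit, IC50 plus efficacy.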

Cytochrome P450 3A7 (Homo sapiens), sequence (P24462 whole entry, looked up): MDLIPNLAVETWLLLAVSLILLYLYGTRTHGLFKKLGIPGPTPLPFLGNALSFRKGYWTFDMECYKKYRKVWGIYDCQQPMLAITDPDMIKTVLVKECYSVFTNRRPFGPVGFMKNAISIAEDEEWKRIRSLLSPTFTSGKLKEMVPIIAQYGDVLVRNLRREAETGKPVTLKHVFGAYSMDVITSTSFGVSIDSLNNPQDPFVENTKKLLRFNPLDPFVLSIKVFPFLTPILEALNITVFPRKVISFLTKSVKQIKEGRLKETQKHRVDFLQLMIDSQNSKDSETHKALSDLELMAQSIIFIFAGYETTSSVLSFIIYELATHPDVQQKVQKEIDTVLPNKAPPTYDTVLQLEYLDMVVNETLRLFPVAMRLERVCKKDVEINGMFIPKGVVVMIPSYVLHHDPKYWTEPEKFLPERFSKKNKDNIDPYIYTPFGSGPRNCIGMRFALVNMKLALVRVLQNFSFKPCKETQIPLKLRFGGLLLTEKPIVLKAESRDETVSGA

Compound | Potency [1] | Potency [2] | activity (max response) [3] | Potency [4] | Potency [3]
CC1(C)CO[C@@H](CC(=O)O)CN1 | inactive | inactive | 8.37% | inactive | 
CCN(CC)CC(=O)Oc1ccc(NC(C)=O)cc1 | inactive | inactive | 13.2% | inactive | 
CCCN(CCC)CCc1cccc2c1CC(=O)N2 | inactive | inactive | 8.18% | inactive | 
CC(=O)NO | inactive | inactive | 11.6% | inactive | 
O=C(O)CNC(=O)c1ccccc1 | inactive | inactive | 6.31% |  | 
CCCCCCCCCCCCOS(=O)(=O)O | inactive | inactive | 4.63% |  | 
NC/C=C/C(=O)O | inactive | inactive | 8.43% | inactive | 
CCCCCC(C)N (centres undefined) | inactive | inactive | 17.9% | inactive | 
CCN1CCN(C(=O)N[C@@H](C(=O)N[C@@H]2C(=O)N3[C@@H]2SC(C)(C)[C@H]3C(=O)O)c2ccccc2)C(=O)C1=O | inactive | inactive | 12.1% | inactive | 
Cc1ncc(CO)c(C=O)c1O | inactive | inactive | -2.89% | inactive | 
CC1CCc2cc(F)cc3c(=O)c(C(=O)O)cn1c23 (centres undefined) | inactive | 6.68 µM (active) | 5.01% | inactive | 
CN(C)CC[C@@H](c1ccc(Cl)cc1)c1ccccn1 | inactive | inactive | 7.75% | inactive | 
O=c1ccn([C@@H]2O[C@H](CO)[C@@H](O)[C@H]2O)c(=O)[nH]1 | inactive | inactive | -5.6% | inactive | 
C=C(C)C(=O)OCC(O)CO (centres undefined) | inactive | inactive | -4.84% | inactive | 
CCCOC(=O)c1ccccc1 | inactive | inactive | 11.8% | inactive | 
CC(=O)OCC(=O)[C@@]12N=C(C)O[C@@H]1C[C@H]1[C@@H]3CCC4=CC(=O)C=C[C@]4(C)[C@H]3[C@@H](O)C[C@@]12C | inactive | inactive | 11.7% and 0.528% | inactive | 
C[C@@H]1CCC[C@H](C)N1CCCC(O)(c1ccccc1)c1ccccn1 (some centres undefined) | inactive | inactive | -5.41% | inactive | 

Compound | Potency [1] | Potency [2] | activity (max response) [3] | Potency [4] | Potency [3]
CC(C)Cn1cnc2c1c(=O)n(C)c(=O)n2C | inactive | inactive | -11.6% | inactive | 
Cc1ccc2ccc(Cl)cc2n1 | inactive | inactive | 15.8% | inactive | 
C[C@@H](N)C(=O)O | inactive | inactive | 1.67% | inactive | 
O=C(O)c1ccc(OCCN2CCCCC2)cc1 | inactive | inactive | 10.8% | inactive | 
Cc1ccc(Cl)c(OCC(O)CNC(C)(C)C)c1 (centres undefined) | inactive | inactive | 1.06% | inactive | 
CCN1CCN(Cc2ccc(NC(=O)c3ccc(C)c(NC(=O)c4cncc(-c5cccs5)c4)c3)cc2C(F)(F)F)CC1 | inactive | 14.6 nM (active) and 26.3 nM (active) |  | 2.51 µM (active) | 2 µM (active)
CCOC(=O)C(O)c1ccccc1 (centres undefined) | inactive | inactive | 4.7% | inactive | 
Cc1cc(-n2nc3ccc(Cl)cc3n2)c(O)c(C(C)(C)C)c1 | inactive | inactive | 9.75% | inactive | 
CC(=O)N(CC(O)CO)c1c(I)c(C(=O)NCC(O)CO)c(I)c(C(=O)NCC(O)CO)c1I (centres undefined) | inactive | inactive | 11.9% | inactive | 
CCCNC(=O)NS(=O)(=O)c1ccc(Cl)cc1 | inactive | inactive | -2.41% | inactive | 
CCCCCCCC(=O)OCC(O)CO (centres undefined) | inactive | inactive | -7.07% | inactive | 
O=S(=O)(O)c1ccc(O)cc1 | inactive | inactive | 11.9% | inactive | 
NS(=O)(=O)c1ccc(N2CCCCS2(=O)=O)cc1 | inactive | inactive | 16.4% | inactive | 
CNC(=O)Oc1ccc2c(c1)[C@]1(C)CCN(C)[C@@H]1N2C | inactive | inactive | 16.2% | inactive | 
CC(=O)OC(C)C[N+](C)(C)C (centres undefined) | inactive | inactive | -1.07% | inactive | 
COCCc1ccc(OCC2CO2)cc1 (centres undefined) | inactive | inactive | -2.52% | inactive | 
Cc1cccc(Oc2cnc(=O)[nH]c2)c1 | inactive | inactive | 6.68% | inactive | 
